Experimental findings from PubChem BioAssay (EPA / NIEHS) are described below.

The AC50 is the concentration at which the activity in the assay is half-maximal.

“And” between values parts separate entries of the source, which are not always exact repeats. Identical values can stand only once. Results filed as inconclusive are left out. More than one record can exist for a structure, and the calls need not agree. The source made the active and inactive calls. Rule for the calls: active = hit-call score of the fitted dose curve at least 0.9, where 1 is the maximum; inconclusive = response in the unintended direction; inactive = score below 0.9.

The nature of assay [1]: ATG_M_06_XSP2: Attagene TRANS-FACTORIAL Multi-Species (XSP2) HepG2 Assay for M06 Transcription Factor (Internal Marker) (AID 2283811).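 Note: hits are increases in signal above the DMSO baseline.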 The procedure, abridged: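 HepG2 cells transiently transfected with GAL4-UAS multiple reporter units, medium containing 3 nM 6-alpha-fluorotestosterone and 1.5 nM norgestrel; reporter mRNA measured 24 hours post-dosing by RT-PCR and capillary electrophoresis. Internal background marker, gain of signal vs DMSO.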

The subject of assay [2] is turtle Estrogen Receptor (ERa), gene 101933533. Description: ATG_trERa_XSP2: Attagene TRANS-FACTORIAL Multi-Species (XSP2) HepG2 Assay for turtle Estrogen Receptor (ERa) (AID 2283812).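 Note: human HepG2 liver cells transiently expressing turtle ERa-Gal4 chimeric receptor; actives raise reporter signal above DMSO so AC50 reflects agonist activity.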 A digest of the protocol: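 HepG2 cells transiently transfected with GAL4-UAS reporter units expressing turtle ERa-Gal4 chimera. Reporter mRNA measured after 24 h dosing by RT-PCR, fluorescent labelling and capillary electrophoresis; gain of signal fitted versus DMSO.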

Assay [3] has as its target Estrogen receptor beta (Homo sapiens) (UniProt Q92731). In words: ATG_hERb_XSP2: Attagene TRANS-FACTORIAL Multi-Species (XSP2) HepG2 Assay for human Estrogen Receptor (ERb) (AID 2283813).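 Note: actives raise reporter mRNA above DMSO so AC50 reflects agonist induction.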 A digest of the protocol:
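HepG2 cells transiently transfected with GAL4-UAS reporter units and chimeric human ERb-Gal4, 24 h exposure. Reporter mRNA quantified by RT-PCR with FAM labelling, HpaI digestion and capillary electrophoresis; gain of signal versus DMSO.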

Assay [4] has as its target zebrafish Estrogen Receptor (ER1), esr1 (gene 259252) (UniProt P57717). In words: ATG_zfER1_XSP2: Attagene TRANS-FACTORIAL Multi-Species (XSP2) HepG2 Assay for zebrafish Estrogen Receptor (ER1) (AID 2283816). A digest of the protocol:
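HepG2 cells transiently transfected with a GAL4-UAS reporter and a chimeric zebrafish ER1-Gal4 construct, dosed 24 h. Reporter mRNA quantified by RT-PCR, labelling, HpaI digestion and capillary electrophoresis, relative to DMSO.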

Assay [5] concerns the target GAL4 Transcription Factor (Internal Marker), GAL4 (gene 855828) (UniProt P04386). Description: ATG_GAL4_XSP2: Attagene TRANS-FACTORIAL Multi-Species (XSP2) HepG2 Assay for GAL4 Transcription Factor (Internal Marker) (AID 2283814).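 Note: GAL4 reporter mRNA background control in MRTU transfected cells not a receptor target.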 The procedure, abridged:
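HepG2 cells transiently transfected with GAL4-UAS reporter units, stimulated with 3 nM 6-alpha-fluorotestosterone plus 1.5 nM norgestrel, dosed 24 h. Reporter mRNA by RT-PCR/capillary electrophoresis; gain-of-signal fit versus DMSO, background control.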

Assay [6] concerns the target zebrafish Thyroid Hormone Receptor alpha (TRa), thraa (gene 30670) (UniProt Q98867). In words: ATG_zfTRa_XSP1: Attagene TRANS-FACTORIAL Multi-Species (XSP1) HepG2 Assay for zebrafish Thyroid Hormone Receptor alpha (TRa) (AID 2283807). A digest of the protocol: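 HepG2 cells transiently transfected with GAL4-UAS reporter units including a zebrafish TRa–Gal4 chimera, dosed 24 h with 3 nM 6-alpha-fluorotestosterone present. Reporter mRNA quantified by RT-PCR and capillary electrophoresis; gain versus DMSO.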

For assay [7], the target named is human Thyroid hormone Receptor beta (TRb), THRB (gene 7068) (UniProt P10828). In words: ATG_hTRb_XSP1: Attagene TRANS-FACTORIAL Multi-Species (XSP1) HepG2 Assay for human Thyroid hormone Receptor beta (TRb) (AID 2283808). A digest of the protocol:
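HepG2 cells transiently transfected with reporter units driving GAL4-UAS reporters for chimeric NR-Gal4 proteins; 24 h chemical exposure with 3 nM 6-alpha-fluorotestosterone present. Reporter mRNA quantified by RT-PCR and capillary electrophoresis, gain of signal versus DMSO.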

Assay [8] concerns the target zebrafish Thyroid Hormone Receptor beta (TRb), thrb (gene 30607) (UniProt Q9PVE4). Description: ATG_zfTRb_XSP1: Attagene TRANS-FACTORIAL Multi-Species (XSP1) HepG2 Assay for zebrafish Thyroid Hormone Receptor beta (TRb) (AID 2283809). The procedure, abridged:
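HepG2 cells transiently transfected with multiplexed GAL4-UAS reporter units expressing chimeric zebrafish TRb–Gal4. Dosed 24 h with 3 nM 6-alpha-fluorotestosterone present; reporter mRNA measured by RT-PCR, HpaI digestion and capillary electrophoresis; gain of signal versus DMSO.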

A short description of assay [9]: ATG_XTT_Cytotoxicity_XSP1: Cytotoxicity Assessment in the Attagene TRANS-FACTORIAL Multi-Species (XSP1) HepG2 Assay (AID 2283810). A digest of the protocol:
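XTT viability readout taken at 24 hours post-dosing in HepG2 liver cells co-treated with 3 nM 6-alpha-fluorotestosterone. Signal loss relative to DMSO controls reflects cytotoxicity.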

Assay [10] deals with turtle Androgen Receptor (AR), gene 101947425. In words: ATG_trAR_XSP2: Attagene TRANS-FACTORIAL Multi-Species (XSP2) HepG2 Assay for turtle Androgen Receptor (AR) (AID 2283815).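 For AC50: potency for gain of reporter signal meaning activation above DMSO baseline.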 The procedure, abridged:
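HepG2 cells transiently transfected with GAL4-UAS reporter units for chimeric NR-Gal4 receptors; 24 h dosing in presence of 3 nM 6-alpha-fluorotestosterone and 1.5 nM norgestrel. Reporter mRNA by RT-PCR and capillary electrophoresis, gain of signal versus DMSO.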

human Thyroid hormone Receptor beta (TRb), THRB (gene 7068), sequence (P10828 whole entry, looked up, the tested form may be a part): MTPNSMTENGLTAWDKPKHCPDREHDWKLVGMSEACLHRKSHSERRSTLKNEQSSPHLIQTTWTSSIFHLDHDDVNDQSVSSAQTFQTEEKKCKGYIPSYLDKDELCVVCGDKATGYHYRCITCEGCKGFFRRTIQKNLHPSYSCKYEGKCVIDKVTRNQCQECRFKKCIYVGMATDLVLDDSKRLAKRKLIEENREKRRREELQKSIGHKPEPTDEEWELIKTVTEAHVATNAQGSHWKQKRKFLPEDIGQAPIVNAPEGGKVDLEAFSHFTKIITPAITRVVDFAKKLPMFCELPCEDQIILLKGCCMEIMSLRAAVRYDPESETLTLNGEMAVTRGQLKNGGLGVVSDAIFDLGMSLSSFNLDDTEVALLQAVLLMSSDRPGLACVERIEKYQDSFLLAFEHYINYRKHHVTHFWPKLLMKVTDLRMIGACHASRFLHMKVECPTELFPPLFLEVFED
zebrafish Thyroid Hormone Receptor beta (TRb), thrb (gene 30607), sequence (Q9PVE4 whole entry, looked up, the tested form may be a part): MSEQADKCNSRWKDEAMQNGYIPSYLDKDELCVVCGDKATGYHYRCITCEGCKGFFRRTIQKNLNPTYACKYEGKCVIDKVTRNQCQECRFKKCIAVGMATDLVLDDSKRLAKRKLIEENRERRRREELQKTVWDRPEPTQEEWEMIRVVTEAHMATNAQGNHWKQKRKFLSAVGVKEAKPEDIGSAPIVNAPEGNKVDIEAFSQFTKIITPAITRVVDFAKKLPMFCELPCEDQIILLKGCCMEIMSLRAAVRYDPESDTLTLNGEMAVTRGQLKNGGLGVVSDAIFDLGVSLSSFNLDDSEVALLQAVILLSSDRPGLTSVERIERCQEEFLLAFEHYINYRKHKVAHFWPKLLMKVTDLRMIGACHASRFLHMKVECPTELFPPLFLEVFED
Estrogen receptor beta (Homo sapiens), sequence (Q92731 whole entry, looked up, the tested form may be a part): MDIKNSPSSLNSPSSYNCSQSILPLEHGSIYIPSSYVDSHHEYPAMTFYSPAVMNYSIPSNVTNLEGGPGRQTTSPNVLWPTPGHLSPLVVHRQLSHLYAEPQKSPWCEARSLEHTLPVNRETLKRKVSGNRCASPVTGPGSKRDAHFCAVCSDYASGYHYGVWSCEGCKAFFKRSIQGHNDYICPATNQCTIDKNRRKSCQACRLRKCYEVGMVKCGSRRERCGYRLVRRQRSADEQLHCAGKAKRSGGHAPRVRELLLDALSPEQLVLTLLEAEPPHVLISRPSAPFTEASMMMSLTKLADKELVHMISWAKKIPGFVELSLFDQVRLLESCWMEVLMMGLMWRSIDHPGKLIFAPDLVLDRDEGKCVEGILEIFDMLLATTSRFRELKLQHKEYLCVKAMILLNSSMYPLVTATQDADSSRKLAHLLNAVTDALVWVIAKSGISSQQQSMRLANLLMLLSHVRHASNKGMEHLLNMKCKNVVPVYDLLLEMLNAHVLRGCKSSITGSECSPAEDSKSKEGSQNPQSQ
zebrafish Estrogen Receptor (ER1), esr1 (gene 259252), sequence (P57717 whole entry, looked up, the tested form may be a part): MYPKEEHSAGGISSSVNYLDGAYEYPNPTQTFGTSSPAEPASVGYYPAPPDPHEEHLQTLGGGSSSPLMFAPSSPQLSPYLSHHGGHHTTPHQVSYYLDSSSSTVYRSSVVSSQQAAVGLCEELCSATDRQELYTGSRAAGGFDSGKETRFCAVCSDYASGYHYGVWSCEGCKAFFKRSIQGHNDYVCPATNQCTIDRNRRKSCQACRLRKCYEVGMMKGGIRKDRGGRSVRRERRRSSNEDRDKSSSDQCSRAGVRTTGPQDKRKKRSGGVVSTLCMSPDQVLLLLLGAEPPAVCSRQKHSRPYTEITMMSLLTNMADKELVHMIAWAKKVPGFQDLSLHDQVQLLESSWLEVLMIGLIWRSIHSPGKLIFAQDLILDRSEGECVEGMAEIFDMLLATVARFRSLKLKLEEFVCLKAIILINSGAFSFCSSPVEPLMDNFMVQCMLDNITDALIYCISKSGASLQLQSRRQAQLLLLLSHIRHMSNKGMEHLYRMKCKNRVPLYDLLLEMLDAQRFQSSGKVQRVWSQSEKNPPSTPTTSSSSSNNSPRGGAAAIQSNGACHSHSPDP
zebrafish Thyroid Hormone Receptor alpha (TRa), thraa (gene 30670), sequence (Q98867 whole entry, looked up, the tested form may be a part): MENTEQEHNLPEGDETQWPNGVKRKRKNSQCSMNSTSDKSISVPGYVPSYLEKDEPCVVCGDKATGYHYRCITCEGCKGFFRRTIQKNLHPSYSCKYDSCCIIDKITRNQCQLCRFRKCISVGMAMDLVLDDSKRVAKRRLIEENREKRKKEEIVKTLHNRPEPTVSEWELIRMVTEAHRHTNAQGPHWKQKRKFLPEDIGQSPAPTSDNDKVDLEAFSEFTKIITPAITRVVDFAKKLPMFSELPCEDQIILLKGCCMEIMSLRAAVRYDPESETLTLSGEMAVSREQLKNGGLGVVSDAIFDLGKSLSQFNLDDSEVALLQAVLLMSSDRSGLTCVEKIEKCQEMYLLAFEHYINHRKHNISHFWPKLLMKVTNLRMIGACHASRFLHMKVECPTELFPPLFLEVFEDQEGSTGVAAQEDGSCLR
GAL4 Transcription Factor (Internal Marker), GAL4 (gene 855828), sequence (P04386 whole entry, looked up, the tested form may be a part): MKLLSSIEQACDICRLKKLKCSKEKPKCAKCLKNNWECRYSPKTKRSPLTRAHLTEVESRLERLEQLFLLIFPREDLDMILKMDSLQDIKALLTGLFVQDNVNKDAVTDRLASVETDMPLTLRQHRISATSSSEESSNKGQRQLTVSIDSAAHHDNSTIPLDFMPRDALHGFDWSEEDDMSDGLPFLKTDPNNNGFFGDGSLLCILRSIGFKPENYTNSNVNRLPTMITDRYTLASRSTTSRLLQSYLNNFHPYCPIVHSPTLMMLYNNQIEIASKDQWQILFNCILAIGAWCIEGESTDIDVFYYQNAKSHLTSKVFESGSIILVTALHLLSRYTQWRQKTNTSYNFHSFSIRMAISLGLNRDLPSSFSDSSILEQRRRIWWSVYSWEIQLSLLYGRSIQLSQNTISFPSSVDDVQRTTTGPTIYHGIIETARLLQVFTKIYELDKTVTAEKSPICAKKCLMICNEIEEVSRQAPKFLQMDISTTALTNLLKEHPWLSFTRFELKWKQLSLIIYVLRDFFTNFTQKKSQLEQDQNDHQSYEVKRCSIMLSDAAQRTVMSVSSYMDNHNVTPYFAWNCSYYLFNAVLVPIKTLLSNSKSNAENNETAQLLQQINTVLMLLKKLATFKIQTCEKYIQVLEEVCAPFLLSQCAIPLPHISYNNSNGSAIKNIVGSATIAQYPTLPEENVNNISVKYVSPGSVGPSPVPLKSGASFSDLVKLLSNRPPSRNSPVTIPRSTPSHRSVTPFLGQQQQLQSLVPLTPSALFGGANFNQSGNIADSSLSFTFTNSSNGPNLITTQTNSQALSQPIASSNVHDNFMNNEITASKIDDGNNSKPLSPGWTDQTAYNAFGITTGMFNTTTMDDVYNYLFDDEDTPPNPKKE

Take `C[C@H]1CCCC(=O)CCC/C=C/c2cc(O)cc(O)c2C(=O)O1`: the outcome in assay [1], in assay [3] and in [4] was inactive. Besides, the AC50 in [2] was 7 nM (active) and 1.7 nM (active); in assay [3] it was 2.99 nM (active); in assay [4], 9.96 nM (active).

As to `O=S(=O)(c1ccc(Cl)cc1)c1ccc(Cl)cc1`, the compound was called inactive in assay [1] and in assay [3]. The half-maximal activity concentration (AC50) in assay [2] is 14.4 µM (active) and 15.9 µM (active); in assay [3], 8120 nM (active); in assay [4], 26.6 µM (active) and 37.7 µM (active).

Consider `Clc1ccc(C2(Cn3cncn3)CC(Br)CO2)c(Cl)c1` (stereo not given), for which the call in assay [1], in [2], in [3], in [5] and in assay [4] was inactive. Also, in assay [2], the half-maximal activity concentration (AC50) was 19.8 µM (active).

Regarding `O=C1C2(Cl)C3(Cl)C4(Cl)C(Cl)(Cl)C5(Cl)C3(Cl)C1(Cl)C5(Cl)C24Cl` (stereo not given), the compound was called inactive in assay [6], in assay [7], in [8], in [1] and in assay [4]. For the same compound, the AC50 in assay [2] was 0.514 µM (active).

As for `CC(C)(C)CC(C)(C)c1ccc(O)cc1`, the compound was called inactive in [6], in assay [8], in assay [9], in assay [1] and in [3]. Moreover, the concentration at half-maximal activity (AC50) in [2] is 5.79 µM (active).

Turning to `C[C@]12CC[C@H](O)CC1=CC[C@@H]1[C@@H]2CC[C@]2(C)C(=O)CC[C@@H]12`, the compound was classed as inactive in [1] and in assay [5]. Further, the AC50 in assay [2] is 2.22 µM (active) and 1.09 µM (active); in [3] it was 1.14 µM (active) and 962 nM (active); in assay [4], 13.9 µM (active) and 7.49 µM (active).

`CC(C)(C)c1cc(O)ccc1O`: the outcome in assay [6], in assay [8], in assay [1], in [10] and in assay [4] was inactive. The AC50 in [2] is 15.3 µM (active).

For `Oc1ccc(-c2ccccc2)cc1`, the result in assay [1] was inactive. Further, the half-maximal activity concentration (AC50) in [2] was 1.44 µM (active) and 925 nM (active); in [3], 1.16 µM (active) and 1.68 µM (active); in assay [4], 4.42 µM (active) and 8.23 µM (active).

As to `CC12CC1(C)C(=O)N(c1cc(Cl)cc(Cl)c1)C2=O` (stereo not given), the compound was classed as inactive in assay [6], in assay [8], in assay [9], in assay [1], in assay [2] and in assay [3]. Also, the outcome in [5] and in assay [4] was inactive. Moreover, in assay [2], the AC50 was 100 µM (active).

In the case of `Oc1c(I)cc(I)cc1I`, the result in assay [1], in assay [3] and in [4] was inactive.

Take `CC1(C)CCC(Cc2ccc(Cl)cc2)C1(O)Cn1cncn1` (stereo not given): the compound was called inactive in assay [6], in [7], in [8], in [9], in assay [1] and in assay [5]. In addition, the outcome in [4] was inactive. Further, the concentration at half-maximal activity (AC50) in [2] is 5.11 µM (active).

Take `CC(=O)C=C(C)C`: the compound was classed as inactive in assay [1], in assay [2] and in assay [4].

Turning to `C[C@]12CCC(=O)C[C@@H]1CC[C@@H]1[C@@H]2CC[C@]2(C)[C@@H](O)CC[C@@H]12`, the compound was called inactive in assay [6], in assay [7], in [9], in [1], in assay [2] and in assay [3]. The call in [4] was inactive. Moreover, the concentration at half-maximal activity (AC50) in assay [10] was 0.0339 µM (active).

As to `CC(C)C1CCC(Cc2ccc(Cl)cc2)C1(O)Cn1cncn1` (stereo not given), the compound was classed as inactive in assay [1], in assay [2], in [3], in [5] and in [4].

For `COP(=O)(OC)O/C(=C\Cl)c1cc(Cl)c(Cl)cc1Cl`, the call in assay [6], in [8], in assay [1] and in assay [5] was inactive. In [2], the AC50 was 3.18 µM (active).
